The values below come from PubChem BioAssay (EPA / NIEHS).

Inconclusive results are not listed. The source made the active and inactive calls. The calls were made as follows, unless noted: active = hit-call score of the fitted dose curve at least 0.9, where 1 is the maximum; inactive = score below 0.9.

A short description of experiment [1]: ACEA_ER_80hr: ACEA Biosciences xCELLigence Real-Time Cell Analysis on Estrogen Receptor Agonism for Proliferation (AID 2282667; active = hit-call score of the fitted dose curve at least 0.9, where 1 is the maximum). To be noted: T47D proliferation, impedance (xCELLigence), 80 h. Put shortly:
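Real-time electrical impedance tracked growth of the human breast line T47D, with the 80 h post-dosing value used. Dosing spanned eight 1:4 steps down from a 100 uM final top concentration, run in duplicate.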

A short description of experiment [2]: APR_HepG2_CellCycleArrest_24hr: Apredica 24-hour HepG2 Assay for Cell Cycle Arrest (AID 2282905).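 Also: cell cycle arrest scored as ratio of 2N to 4N nuclear DNA content.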 Particulars: imaging, actives raise or lower the signal. Put shortly:
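After 24 h exposure at 0.39–200 uM in 0.5% DMSO, fixed cells received Hoechst 33342 staining. Imaging quantified per-nucleus DNA content; gain or loss fitted against DMSO controls.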

Experiment [3] can be described thus: APR_HepG2_NuclearSize_24hr: Apredica 24-hour HepG2 Assay for Nuclear Size (AID 2282907). Particulars: high-content imaging, actives raise or lower the signal. Put shortly:
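Nuclear size from Hoechst 33342-stained, formaldehyde-fixed HepG2 nuclei imaged by high-content microscopy, after 24 h dosing at ten concentrations from 0.39 to 200 uM in 0.5% DMSO; gain or loss relative to DMSO baseline.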

The nature of experiment [4]: APR_HepG2_CellLoss_24hr: Apredica 24-hour HepG2 Assay for Cell Loss (AID 2282908). To be noted: high-content imaging. Put shortly:
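Nuclei stained with Hoechst 33342 after formaldehyde fixation (3.7%) were imaged at 20x to count cells. Exposure lasted 24 hr, at ten concentrations from 0.39 to 200 uM in duplicate, with 0.5% v/v DMSO. Fit bidirectional, relative to DMSO.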

Experiment [5] in a line: APR_HepG2_MicrotubuleCSK_24hr: Apredica 24-hour HepG2 Assay for Microtubule CSK Stabilty (AID 2282909). Particulars: HepG2 microtubule cytoskeleton imaging, actives raise or lower the signal. Put shortly: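 Fixed HepG2 cells were stained for alpha-tubulin and imaged after 24 hr exposure to ten concentrations spanning 0.39–200 uM in 0.5% DMSO. Signal change was fitted in both directions relative to DMSO; taxol was the positive control.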

Experiment [6] can be described thus: APR_HepG2_MitoticArrest_24hr: Apredica 24-hour HepG2 Assay for Mitotic Arrest (AID 2282910). Particulars: high-content imaging, actives raise or lower the signal. Put shortly:
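HepG2, 24 hr dosing, 0.39–200 uM, 0.5% DMSO final. Formaldehyde-fixed, Triton-permeabilised, anti-phospho-histone H3 plus Hoechst. ArrayScan imaging at 20x; bidirectional fit vs DMSO baseline.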

A short description of experiment [7]: APR_HepG2_MitoMembPot_24hr: Apredica 24-hour HepG2 Assay for Mitochondrial Membrane Potential (AID 2282911). Particulars: imaging, actives raise or lower the signal. Put shortly: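 Cells are dosed for 24 hr across 0.39 to 200 uM with solvent held at 0.5% DMSO. They are then stained with 250 nM MitoTracker Red CMXRos for 30 min, fixed in 3.7% formaldehyde and imaged.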

Experiment [8] can be described thus: APR_HepG2_MitoMass_24hr: Apredica 24-hour HepG2 Assay for Mitochondrial Mass (AID 2282912). Particulars: high-content imaging, actives raise or lower the signal. Put shortly: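 Endpoint is MitoTracker Red CMXRos (250 nM, 30 min, pre-fixation) intensity from 20x high-content imaging, nuclei located by Hoechst. Human HepG2 cells received ten concentrations from 0.39 to 200 uM in 0.5% DMSO for 24 hr, duplicate wells. Bidirectional fit relative to DMSO.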

Experiment [9] can be described thus: APR_HepG2_p53Act_24hr: Apredica 24-hour HepG2 Assay for p53 Activation (AID 2282913).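 Also: p53 protein immunofluorescence averaged per cell in HepG2 with Hoechst nuclei.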 Particulars: high-content imaging, actives raise or lower the signal. Put shortly:
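Human HepG2 liver cells; 24 hr cpd treatment, 0.39–200 uM, 0.5% DMSO final. Fixed in 3.7% formaldehyde, permeabilized with 0.5% Triton X-100, stained with anti-p53/Cy5 plus Hoechst 33342. Six images per well at 20x; gain or loss vs DMSO.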

The nature of experiment [10]: APR_HepG2_CellCycleArrest_72hr: Apredica 72-hour HepG2 Assay for Cell Cycle Arrest (AID 2282914). To be noted: high-content imaging, actives raise or lower the signal. Put shortly: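 Read-out is Hoechst-stained nuclear DNA content measured by automated fluorescence imaging (20x, six images per well), fitted in both directions relative to DMSO. Human HepG2 liver cells received 0.39–200 uM compound for 72 hr at 0.5% v/v DMSO.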

Experiment [11] can be described thus: APR_HepG2_CellLoss_72hr: Apredica 72-hour HepG2 Assay for Cell Loss (AID 2282915). Particulars: high-content imaging. Put shortly:
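HepG2 cells exposed 72 h to compound at 0.39–200 uM (10 concentrations, duplicate) in 0.5% DMSO. Fixed with 3.7% formaldehyde and Hoechst 33342-stained. Imaged at 20x; nuclear count gives cell number, fitted bidirectionally versus DMSO.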

The nature of experiment [12]: APR_HepG2_P-H2AX_72hr: Apredica 72-hour HepG2 Assay for H2AX Phosphorylation (AID 2282916).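 Also: phospho-histone H2A.x immunostain intensity per cell marking DNA damage.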 Particulars: imaging, actives raise or lower the signal. Put shortly:
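Phospho-histone H2A.x immunofluorescence, multiplexed with Hoechst and c-Jun, quantified by high-content imaging. Compounds applied to HepG2 for 72 h across ten concentrations (0.39–200 uM, 0.5% DMSO), in duplicate; DMSO baseline.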

A short description of experiment [13]: APR_HepG2_MitoMembPot_72hr: Apredica 72-hour HepG2 Assay for Mitochondrial Membrane Potential (AID 2282917). Particulars: imaging, actives raise or lower the signal. Put shortly: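 HepG2 cells dosed 72 hr with compound at 0.39–200 uM in duplicate, 0.5% v/v DMSO final. Mitochondria stained with 250 nM MitoTracker Red CMXRos for 30 min before formaldehyde fixation, imaged by high-content fluorescence; bidirectional fit versus DMSO.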

Experiment [14] in a line: APR_HepG2_MicrotubuleCSK_72hr: Apredica 72-hour HepG2 Assay for Microtubule CSK Stabilty (AID 2282919). Particulars: HepG2 microtubule cytoskeleton, high-content imaging, actives raise or lower the signal. Put shortly:
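HepG2, 72 hr cmpd exposure, 0.39–200 uM (10 pts, duplicate), 0.5% DMSO. 3.7% formaldehyde fix, 0.5% Triton perm, anti-alpha-tubulin/Cy5 plus Hoechst. HCS fluorescence intensity; bidirectional fit vs DMSO baseline; taxol as positive control.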

Experiment [15] can be described thus: APR_HepG2_P-H2AX_24hr: Apredica 24-hour HepG2 Assay for H2AX Phosphorylation (AID 2282920). Particulars: high-content imaging, actives raise or lower the signal. Put shortly:
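HepG2, 24 hr, cpd 0.39–200 uM (10 conc, duplicate), DMSO 0.5% v/v final. Fix 3.7% formaldehyde, Triton X-100 permeabilize, anti-phospho-H2A.x 1:200 + Hoechst 2 ug/mL. Imaged, bidirectional fit vs DMSO.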

Experiment [16] is described as follows: APR_HepG2_StressKinase_72hr: Apredica 72-hour HepG2 Assay for Stress Kinase (AID 2282921). Particulars: HepG2 stress kinase (phospho-c-Jun) imaging, actives raise or lower the signal. Put shortly:
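Stress kinase signal is phospho-c-Jun immunofluorescence (1:500 primary, Cy3 secondary) in fixed, permeabilized human HepG2 cells imaged at 20x. Exposure lasted 72 hr over ten concentrations from 0.39 to 200 uM, 0.5% DMSO, in duplicate. Bidirectional fit versus DMSO.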

The nature of experiment [17]: APR_HepG2_StressKinase_24hr: Apredica 24-hour HepG2 Assay for Stress Kinase (AID 2282922). To be noted: HepG2 stress kinase (phospho-c-Jun) imaging, actives raise or lower the signal. Put shortly:
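Read-out: phospho-c-Jun immunofluorescence (Cy3 secondary) quantified by high-content imaging at 20x, nuclei defined by Hoechst 33342. Human HepG2 liver cells dosed 24 hr, 0.39–200 uM, DMSO 0.5% v/v; gain or loss of signal fitted relative to DMSO.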

Experiment [18] is described as follows: APR_HepG2_MitoMass_72hr: Apredica 72-hour HepG2 Assay for Mitochondrial Mass (AID 2282924).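 Also: MitoTracker Red CMXRos stain intensity per cell imaged as mitochondrial mass.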 To be noted: high-content imaging, actives raise or lower the signal. Put shortly:
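Read-out: MitoTracker Red fluorescence intensity from automated imaging (20x, six fields per well) in human HepG2 liver cells. Dosing ran 72 hr, 0.39–200 uM, 0.5% DMSO; bidirectional curve fitting versus DMSO baseline.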

Experiment [19] can be described thus: APR_HepG2_NuclearSize_72hr: Apredica 72-hour HepG2 Assay for Nuclear Size (AID 2282925). To be noted: high-content imaging, actives raise or lower the signal. Put shortly:
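Read-out: nuclear diameter from Hoechst 33342 images (ArrayScan, 20x, six fields/well), via cell-cycle image analysis. HepG2 were dosed 0.39–200 uM for 72 hr in 0.5% DMSO. Bidirectional fit relative to DMSO.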

A short description of experiment [20]: APR_HepG2_MitoticArrest_72hr: Apredica 72-hour HepG2 Assay for Mitotic Arrest (AID 2282918). Particulars: high-content imaging, actives raise or lower the signal. Put shortly: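 Read-out is phospho-histone H3 immunofluorescence with Hoechst nuclear segmentation, imaged at 20x. Human HepG2 liver cells received ten concentrations (0.39–200 uM, final DMSO 0.5% v/v) for 72 hr before fixation. Gain or loss of signal was fitted relative to DMSO.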

On to `O=C(Cl)C(F)(F)C(F)(F)C(F)(F)C(=O)Cl`, for which the compound was classed as inactive in experiment [1].
The same measure, in the same setting: the same measure for `O=C(N[C@H](CO)[C@H](O)c1ccc([N+](=O)[O-])cc1)C(Cl)Cl`: “inactive”.
The same measure, in the same setting: then `OCc1c[nH]c2ccccc12`, with “inactive”; and `Cc1cccc(O)c1C`, with “inactive”.
Turning to `CCn1nc(C)c2c1C(=O)NCC(c1ccc(O)cc1)=N2`, the compound was classed as inactive in experiment [1], in [2], in experiment [3], in experiment [4], in experiment [5] and in experiment [6]. Moreover, the outcome in experiment [7], in experiment [8], in [9], in experiment [10], in [11] and in [12] was inactive. For the same compound, the result in experiment [13], in experiment [14], in experiment [15], in [16], in experiment [17] and in experiment [18] was inactive. Moreover, the compound was called inactive in experiment [19].
Regarding `NC(=O)N(O)[C@@H]1COc2cc(OCc3ccccc3)ccc21`, the compound was classed as inactive in [1], in [2], in experiment [3], in experiment [4], in [5] and in [6]. For the same compound, the compound was classed as inactive in [8], in experiment [10], in [11], in [12], in experiment [13] and in experiment [20]. Further, the result in experiment [14], in [15], in experiment [16], in experiment [17], in [18] and in experiment [19] was inactive. Further, the AC50 (as a rule, the concentration at which the activity in the assay is half-maximal) in experiment [7] was 52.2 µM (active).
Turning to `C[Si](C)(C)C(F)(F)C(F)(F)C(F)(F)F`, the compound was classed as inactive in experiment [1].
Consider `OC(CCl)CCl`, for which the compound was called inactive in experiment [1], in experiment [2], in experiment [3], in experiment [4], in [6] and in [7]. The result in experiment [8], in experiment [9], in experiment [10], in [11], in experiment [12] and in [13] was inactive. The call in [20], in experiment [14], in [15], in experiment [16], in experiment [17] and in experiment [18] was inactive. In addition, the compound was called inactive in experiment [19].
As for `Cn1cc[nH]c1=S`, the compound was called inactive in experiment [1], in [2], in [3], in experiment [4], in [5] and in experiment [6]. Besides, the result in experiment [7], in [8], in experiment [9], in experiment [10], in [11] and in experiment [12] was inactive. The outcome in experiment [13], in experiment [20], in experiment [14], in experiment [15], in [16] and in [17] was inactive. Besides, the compound was classed as inactive in [18] and in experiment [19].
Turning to `CCCOc1ccc(S(=O)(=O)N2CCN(CC)CC2)cc1-c1nc2c(CC)n(Cc3ccccn3)nc2c(=O)[nH]1`, the call in [1], in experiment [2], in [3], in experiment [4], in experiment [5] and in [6] was inactive. Moreover, the outcome in [7], in experiment [8], in experiment [10], in [13], in [14] and in experiment [15] was inactive. Moreover, the result in experiment [16], in [17], in [18] and in [19] was inactive. The AC50 is 88.5 µM (active) in experiment [11] and 99.7 µM (active) in experiment [12].
In the case of `OCCC(F)(F)C(F)(F)C(F)(F)C(F)(F)F`, the outcome in [1] was inactive.
As to `O=C(O)CO`, in experiment [1], the call was inactive.
On the same count and under the same terms, then `FC(F)=C(F)C(F)(F)C(F)(F)C(F)(F)C(F)(F)C(F)(F)C(F)(F)F`, with “inactive”.
As to `O=C(O)c1ccc2c(c1)nc(C(=O)NC1CCN(C3CC3)CC1)n2Cc1cc(-c2ccc(Cl)s2)on1`, the compound was classed as inactive in experiment [1], in experiment [2], in experiment [3], in [4], in experiment [5] and in experiment [6]. Also, the call in experiment [7], in experiment [8], in experiment [9], in experiment [10], in experiment [11] and in [12] was inactive. The call in experiment [13], in experiment [20], in experiment [14], in experiment [15], in [16] and in [17] was inactive. Further, the compound was classed as inactive in experiment [18] and in experiment [19].
